# Data from PubChem BioAssay AID2669 (National Center for Advancing Translational Sciences (NCATS), 2010).
# Values joined by “and” are separate entries in the source; they are usually repeats but may differ in a detail not shown here. Equal entries are not always repeated. Inconclusive results are not listed. Active and inactive are the calls of the source. Calls follow the shape of the dose curve; as a rule, active = well fitted inhibition curve with a large enough effect; inconclusive = small, poorly fitted or top-dose-only effect, or effect the other way; inactive = flat fitted curve, though single readings scatter.
# Assay: qHTS Assay Multiplex Screening to Identify Dual Action Probes in a Cell Model of Huntington: Cytoprotection (Protease relase)
# Conditions: PC12 HttQ103 cells, Cytotox-Glo protease release, 40 h; series mostly up to 46.1 µM
# Description: NIH Chemical Genomics Center [NCGC]
# NIH Molecular Libraries Probe Production centers Network [MLPCN]
# Assay Submitter (PI): Wei Zheng
# Huntington's disease is a neurodegenerative disorder caused by a trinucleotide repeat expansion in Exon 1 of the Huntingtin gene. The CAG trinucleotide encodes glutamine and polyglutamine expansions cause cell death in selective areas of the brain. Huntington polyglutamine repeats have the tendency to form aggregates which are observable in later stages of the disease. The exact nature of the aggregates, whether toxic, protective, or insignificant, is unclear.
# A stable PC12 cell line containing a gene fusion of Exon 1 of the Huntingtin gene linked to GFP under the control of the inducible ecdysone promoter were used as the cell-based model of Huntington Disease for high throughput screening. Exon 1 of the Huntingtin gene contained an expansion of 103 polyglutamines (Q103) which, when expressed, caused cell death and distinct, bright GFP aggregates. The amount of cell death and the size and intensity of GFP aggregates increased over time and induction level. In the primary screen, cell death were quantified with a measurement of ATP content in the cells. A maximal 40-50% of cell death was observed when the Huntington gene was induced in this cell line.
# We optimized this assay in a homogeneous 1536 well format. A quantitative high throughput screen (qHTS) was conducted on the PC12 cells which were induced to express the toxic fusion construct. Small molecules which prevented cell death were considered hits, and were further studied. The present assay is an alternate assay for cytoprotection using Promega's Cytotox-Glo reagent.
# PC12 cells stably containing a construct with an ecdysone inducible promoter expressing GFP fused to the exon 1 of HTTQ103 (Huntington protein which containing a 103 ployglutamine expansion) were used.
# NCGC Assay Protocol Summary:
# Sequence, Parameter, Description
# 1, Reagent, 5 uL 1500 cells/well 1536 TC treated White clear bottom plate
# 2, Compound, 23 nL Tebufenozide inducer (100 nM final) to all columns
# 3, Compound, 23 nL 40 uM to 0.5 nM Libraries
# 5, Reagent, 2 ul Promega's Cytotox-Glo assay reagent
# 6, Detector, 4 sec integration with a Viewlux Luminescent
# Media consisted of phenol red free DMEM + 5% equine serum (Hyclone # SH30072.03 ), 5% supplemented Bovine Calf Serum (Hyclone # SH30074.03 ), 1x pen/strep, no G418
row,Structure (SMILES),Potency
1,COC(=O)CNC(=O)C1CCN(C(=O)OCc2ccccc2)CC1,1.41 µM (active)
2,CCC(=O)OCCCCCCOc1ccc(C(=O)O)cc1,0.891 µM (active)
3,Cn1nnnc1Sc1ncnc2scc(-c3ccccc3[N+](=O)[O-])c12,20 µM (active)
4,Cn1nnnc1Sc1ncnc2scc(-c3ccsc3)c12,7.94 µM (active)
5,Cn1nnnc1Sc1ncnc2scc(-c3ccc([N+](=O)[O-])cc3)c12,8.91 µM (active)
6,CC(=O)Nc1ccc(S(=O)(=O)N2CCSC2c2ccccc2)cc1 (stereo not given),inactive
7,CCOC(=O)c1noc(C)c1C(=O)Nc1cccc(F)c1,7.08 µM (active)
8,CCC(=O)O[C@]1(C(=O)CCl)[C@@H](C)C[C@H]2[C@@H]3CCC4=CC(=O)C=C[C@]4(C)[C@@]3(F)[C@@H](O)C[C@@]21C,inactive
9,O=C(NCN1C(=O)C2C3C=CC(C3)C2C1=O)Nc1ccccn1 (stereo not given),inactive
10,O=C(N/N=C/c1ccc(O)c(O)c1)c1ccc(CSc2cccc3cccnc23)cc1,8.91 µM (active)
11,Oc1ccc(/C=C/c2cc(O)cc(O)c2)cc1,2.24 µM (active)
12,Cn1nnnc1Sc1ncnc2scc(-c3ccc(C(F)(F)F)cc3)c12,12.6 µM (active)
13,CCN(CC)CCNc1ccc(CO)c2sc3ccccc3c(=O)c12,10 µM (active)
14,Cn1c(C(=O)N2CCN(c3ccc(Cl)cc3)CC2)cc2c(=O)[nH]c3ccccc3c21,inactive
15,COc1ccccc1-n1nnnc1S(=O)(=O)Cc1ccc(Cl)cc1,14.1 µM (active)
16,CN1C(=O)C2(c3ccccc31)C1CCCC=C1C(C#N)=C(N)C2(C#N)C#N (stereo not given),inactive
17,Fc1cccc(Cl)c1Cn1nnc2c(-n3ccnc3)ncnc21,inactive
18,CS(=O)(=O)c1ccc([C@H](O)[C@H](CO)NC(=O)C(Cl)Cl)cc1,inactive
19,COc1cc(Cc2cnc(N)nc2N)cc(OC)c1OC,inactive
20,Cc1csc(N/N=C/c2ccc(O)c([N+](=O)[O-])c2)n1,1.78 µM (active)

row,Structure (SMILES),Potency
1,Cc1nnc(C)n1/N=C/c1cc(Br)cc(Br)c1O,inactive
2,COc1cc(-c2nc(S(=O)(=O)c3ccc(C)cc3)c(N(C)C)o2)cc(OC)c1OC,inactive
3,N#Cc1c(C(F)(F)F)cc(-c2cccc(Cl)c2)[nH]c1=O,2.51 µM (active)
4,CC(C(=O)O)c1ccc(N2Cc3ccccc3C2=O)cc1 (stereo not given),2.24 µM (active)
5,Cn1nnnc1Sc1ncnc2scc(-c3cccc(S(C)(=O)=O)c3)c12,7.08 µM (active)
6,O=C(CN1CCN(c2ccccn2)CC1)NC1CCCC1,inactive
7,Cn1nnnc1Sc1ncnc2scc(-c3cnc(N)nc3)c12,11.2 µM (active)
8,Cc1[nH]nc2c1C(c1cccc(O)c1)C1=C(CC(C)(C)CC1=O)N2 (stereo not given),inactive
9,O=C(O)/C=C/C(O)c1ccc(Cl)cc1 (stereo not given),inactive
10,C=C(C)C(=O)OCCCCCCOc1ccc(C(=O)O)cc1,2.24 µM (active)
11,COc1ccccc1-c1nnc(Sc2nc([N+](=O)[O-])nn2C)o1,12.6 µM (active)
12,Cn1nnnc1Sc1ncnc2scc(Br)c12,7.94 µM (active)
13,COc1ccc(C2=Nc3cc(C)ccc3OC2)cc1,11.2 µM (active)
14,N#CCCn1c(Cl)nc2ccccc21,inactive
15,Cn1nnnc1Sc1ncnc2scc(-c3cccc(C#N)c3)c12,10 µM (active)
16,Cn1nnnc1Sc1ncnc2scc(-c3ccc(Br)cc3)c12,7.08 µM (active)
17,NCCCCCc1cnc[nH]1,inactive
18,Cn1nnnc1Sc1ncnc2scc(-c3ccccc3C(F)(F)F)c12,20 µM (active)
19,O=C1Cc2c([nH]c3ccc(Br)cc23)-c2ccccc2N1,2.24 µM (active) and 3.55 µM (active)
20,CCCCCCCCNc1ncnc2ccccc12,inactive
